From the antibiotic and cytotoxicity screens of Wong et al. (2023)
Screen size: about 39,000 compounds; about 3,300 (8.5%) were called active. The sample holds actives, similar compounds and a random draw of the others, so the mix is not that of the screen.

tested on: HepG2; test: cytotoxicity call (relative viability < 0.9); settings: 10 µM

Structure (SMILES) | cytotoxicity call
COc1ccc(S(=O)(=O)N(C)C[C@@H]2Oc3ccc(NS(=O)(=O)c4c(C)noc4C)cc3C(=O)N([C@H](C)CO)C[C@@H]2C)cc1 | active
Cn1nc(-c2ccccn2)nc2c(=O)n(C)c(=O)nc1-2 | active
C[C@@H]1CCCCO[C@H](CN(C)C(=O)Nc2ccc(F)cc2)[C@H](C)CN([C@H](C)CO)C(=O)c2cc(NC(=O)c3ccncc3)ccc2O1 | inactive
COc1ccc(NC(=O)Nc2ccc3c(c2)C(=O)N([C@H](C)CO)C[C@H](C)[C@@H](CN(C)C(=O)Nc2ccc4c(c2)OCO4)OCCCC[C@H](C)O3)cc1 | active
C[C@@H]1CCCCO[C@H](CN(C)Cc2ccc(Cl)c(Cl)c2)[C@H](C)CN([C@@H](C)CO)C(=O)c2cc(NC(=O)c3ccccc3)ccc2O1 | inactive
O=C(O)c1cccnc1 | inactive
C[C@@H]1CCCCO[C@@H](CN(C)Cc2ccc(C(F)(F)F)cc2)[C@@H](C)CN([C@H](C)CO)C(=O)c2cc(NC(=O)Nc3ccccc3)ccc2O1 | inactive
O=S(=O)(O)c1cc(O)ccc1O | active
C[C@H](CO)N1C[C@H](C)[C@H](CN(C)Cc2ccc(-c3ccccc3)cc2)Oc2c(NC(=O)Nc3ccc4c(c3)OCO4)cccc2C1=O | inactive
COc1ccc(S(=O)(=O)Nc2ccc3c(c2)C(=O)N([C@H](C)CO)C[C@@H](C)[C@H](CN(C)C(=O)NC2CCCCC2)OCCCC[C@@H](C)O3)cc1 | inactive
COc1ccc(S(=O)(=O)N(C)C[C@H]2OCCCC[C@@H](C)Oc3ccc(NC(=O)Nc4ccc(C(F)(F)F)cc4)cc3C(=O)N([C@H](C)CO)C[C@@H]2C)cc1 | inactive
CC(O)(P(=O)(O)O)P(=O)(O)O | inactive
Cc1noc(C)c1S(=O)(=O)Nc1cccc2c1O[C@H](CN(C)C(=O)NC1CCCCC1)[C@H](C)CN([C@H](C)CO)C2=O | inactive
C[C@H](CO)N1C[C@H](C)[C@@H](CN(C)C(=O)c2ccccn2)Oc2cc(C#Cc3ccccc3)ccc2S1(=O)=O | inactive
[O-][n+]1onc2c1CCc1c-2nn(-c2ccccc2)[n+]1[O-] | inactive
C[C@@H]1CN([C@H](C)CO)C(=O)c2cccc(NC(=O)Nc3cccc4ccccc34)c2O[C@@H]1CN(C)S(=O)(=O)c1ccc(F)cc1 | inactive
C[C@@H]1CCCCO[C@H](CN(C)Cc2ccccc2)[C@H](C)CN([C@@H](C)CO)C(=O)c2cc(NC(=O)CCC(F)(F)F)ccc2O1 | inactive
COCC(=O)N1C[C@@H](C)[C@H](OC)CN(C)C(=O)c2ccc(NC(=O)c3ccc(F)cc3)cc2OC[C@H]1C | inactive
COc1ccc(S(=O)(=O)N(C)C[C@H]2Oc3c(NC(=O)Nc4cccc5ccccc45)cccc3C(=O)N([C@@H](C)CO)C[C@H]2C)cc1 | inactive
C[C@@H]1CCCCO[C@H](CN(C)C(=O)Nc2cccc3ccccc23)[C@H](C)CN([C@@H](C)CO)C(=O)c2cc(NC(=O)CCC(F)(F)F)ccc2O1 | inactive
C[C@@H]1CN([C@@H](C)CO)C(=O)Cc2cc(NC(=O)Nc3cccc4ccccc34)ccc2O[C@@H]1CN(C)Cc1ccccc1 | active

Structure (SMILES) | cytotoxicity call
C[C@H]1CN([C@@H](C)CO)C(=O)Cc2cc(NC(=O)Nc3ccc4c(c3)OCO4)ccc2O[C@H]1CN(C)Cc1ccc(C(=O)Nc2ccccc2N)cc1 | active
COc1ccc(NC(=O)Nc2ccc3c(c2)C(=O)N([C@H](C)CO)C[C@@H](C)[C@@H](CN(C)S(=O)(=O)c2ccccc2)OCCCC[C@H](C)O3)cc1 | inactive
C[C@@H]1CCCCO[C@@H](CN(C)C(=O)CCC(F)(F)F)[C@H](C)CN([C@@H](C)CO)C(=O)c2cc(NC(=O)Nc3ccccc3)ccc2O1 | inactive
C[C@H](CO)N1C[C@H](C)[C@@H](CN(C)S(=O)(=O)c2ccc(Cl)cc2)OCCCC[C@H](C)Oc2ccc(NC(=O)Cc3ccccc3)cc2C1=O | active
COc1ccc(S(=O)(=O)N(C)C[C@@H]2Oc3cc(C#CC4CCCC4)ccc3S(=O)(=O)N([C@H](C)CO)C[C@@H]2C)cc1 | inactive
C[C@@H]1CN([C@@H](C)CO)C(=O)c2cccc(NS(=O)(=O)c3ccc(Cl)cc3)c2O[C@H]1CN(C)Cc1ccc(Cl)c(Cl)c1 | inactive
O=C(N[C@@H]1CC[C@@H](CCn2cc(C3(O)CCCC3)nn2)O[C@H]1CO)C1CCOCC1 | inactive
Cc1noc(C)c1NC(=O)N(C)C[C@@H]1Oc2c(NS(=O)(=O)c3ccccc3)cccc2C(=O)N([C@@H](C)CO)C[C@@H]1C | inactive
C[C@@H]1CN([C@@H](C)CO)C(=O)Cc2cc(NS(C)(=O)=O)ccc2O[C@@H]1CN(C)S(=O)(=O)c1cccs1 | inactive
Cc1cc(=O)n(CCO)c(=O)[nH]1 | inactive
O=C(N[C@@H](c1ccccc1)c1ccc2ccccc2n1)C1CCN(Cc2ccc(Oc3ccccc3)cc2)CC1 | inactive
C[C@@H]1CN([C@H](C)CO)C(=O)CCCn2cc(nn2)CO[C@@H]1CN(C)C(=O)Nc1ccc2c(c1)OCCO2 | inactive
COc1ccc(S(=O)(=O)N(C)C[C@@H]2Oc3ccc(NC(=O)Cc4ccccc4)cc3CC(=O)N([C@H](C)CO)C[C@H]2C)cc1 | inactive
COCCOC(=O)N1C(=O)[C@@]2(c3cc(C#CCC(C(=O)OC)C(=O)OC)ccc31)[C@H](c1ccc(OCCO)cc1)N1[C@H](c3ccccc3)[C@H](c3ccccc3)OC(=O)[C@H]1[C@@H]2C(=O)N1CCCCCCC1 | inactive
C[C@H](CO)N1C[C@H](C)[C@H](CN(C)C(=O)Nc2ccc(C(F)(F)F)cc2)Oc2ccc(NC(=O)Cc3ccccc3)cc2C1=O | active
COC[C@H]1CCCNC1 | inactive
CC1(C)OC2CC(=O)OCC23C1CC(=O)C1(C)C3CCC2(C)C(c3ccoc3)OC(=O)C3OC321 (stereo unspecified) | inactive
CO[C@@H]1CN(C)C(=O)c2cc(NS(=O)(=O)CC(F)(F)F)ccc2OC[C@@H](C)N(Cc2ccccn2)C[C@H]1C | inactive
C[C@@H]1CCCCO[C@@H](CN(C)Cc2ccncc2)[C@@H](C)CN([C@H](C)CO)C(=O)c2cc(NS(C)(=O)=O)ccc2O1 | inactive
CCS(=O)(=O)Nc1ccc2c(c1)C(=O)N(C)[C@H]1CC[C@H](CC(=O)N[C@@H]3CCN(Cc4ccccc4)C3)O[C@H]1CO2 | inactive
C[C@@H]1CN([C@@H](C)CO)C(=O)c2cc(NC(=O)Nc3ccccc3)ccc2O[C@@H](C)CCCCO[C@H]1CN(C)S(=O)(=O)c1ccc(Cl)cc1 | active

Structure (SMILES) | cytotoxicity call
COc1ccc(NC(=O)N(C)C[C@@H]2OCCCC[C@@H](C)Oc3ccc(NS(=O)(=O)c4ccc(OC)cc4)cc3C(=O)N([C@@H](C)CO)C[C@@H]2C)cc1 | inactive
COc1ccc(S(=O)(=O)N(C)C[C@H]2Oc3ccc(NC(=O)C4CC4)cc3C(=O)N([C@@H](C)CO)C[C@H]2C)cc1 | inactive
COc1ccc(NC(=O)Nc2cccc3c2O[C@H](CN(C)Cc2ccc(C(=O)Nc4ccccc4N)cc2)[C@H](C)CN([C@@H](C)CO)C3=O)cc1 | inactive
C[C@H]1CN([C@@H](C)CO)C(=O)c2cc(NC(=O)Nc3ccc(C(F)(F)F)cc3)ccc2O[C@@H]1CN(C)S(=O)(=O)c1ccc(Cl)cc1 | active
O=C(C[C@H]1C=C[C@@H](NC(=O)c2ccc(F)cc2)[C@@H](CO)O1)NCc1ccncn1 | inactive
C[C@@H]1CN([C@H](C)CO)S(=O)(=O)c2ccc(C#Cc3ccncc3)cc2O[C@H]1CN(C)C(=O)C1CCOCC1 | active
COc1ccc(S(=O)(=O)Nc2ccc3c(c2)C(=O)N([C@H](C)CO)C[C@H](C)[C@@H](CN(C)C(=O)CCC(F)(F)F)OCCCC[C@H](C)O3)cc1 | inactive
C[C@H](CO)N1C[C@H](C)[C@H](CN(C)Cc2ccc(Oc3ccccc3)cc2)Oc2ccc(NC(=O)Nc3ccc(C(F)(F)F)cc3)cc2CC1=O | active
C[C@@H]1CN([C@@H](C)CO)C(=O)c2c(c3ccccc3n2C)-c2ccccc2CO[C@@H]1CN(C)C(=O)NC1CCCCC1 | inactive
C[C@H](CO)N1C[C@H](C)[C@@H](CN(C)S(=O)(=O)c2ccc(-n3cccn3)cc2)OCc2cn(nn2)CCCC1=O | inactive
CC1CCC2(OC1)OC1CC3C4CCC5CC(O)CCC5(C)C4CC(=O)C3(C)C1C2C (stereo unspecified) | inactive
Cc1ccc(S(=O)(=O)Nc2ccc3c(c2)C(=O)N([C@@H](C)CO)C[C@H](C)[C@H](CN(C)C(=O)Nc2c(C)noc2C)OCCCC[C@H](C)O3)cc1 | inactive
CN(C)CCOc1ccc(C(=C(CCCl)c2ccccc2)c2ccccc2)cc1.O=C(O)CC(O)(CC(=O)O)C(=O)O | active
CC(C)NC(=O)Nc1ccc2c(c1)C(=O)N([C@@H](C)CO)C[C@H](C)[C@@H](CN(C)S(C)(=O)=O)OCCCC[C@H](C)O2 | inactive
C[C@@H]1CN([C@@H](C)CO)C(=O)c2cc(NC(=O)CCC(F)(F)F)ccc2O[C@@H](C)CCCCO[C@H]1CN(C)Cc1ccc2c(c1)OCO2 | inactive
C[C@@H]1CCCCO[C@@H](CN(C)C(=O)NC2CCCCC2)[C@@H](C)CN([C@@H](C)CO)C(=O)c2cc(NC(=O)Nc3ccc(C(F)(F)F)cc3)ccc2O1 | inactive
Cc1noc(C)c1NC(=O)Nc1ccc2c(c1)C(=O)N([C@@H](C)CO)C[C@H](C)[C@@H](CN(C)Cc1ccccc1)OCCCC[C@@H](C)O2 | inactive
CC(C)(C)NC(=O)[C@@H]1C[C@@H]2CCCC[C@@H]2CN1C[C@@H](O)[C@H](Cc1ccccc1)NC(=O)[C@H](CC(N)=O)NC(=O)c1ccc2ccccc2n1 | inactive
CN(C)CCCOc1nn(Cc2ccccc2)c2ccccc12.Cl | active
